Measurements taken from PubChem BioAssay AID2013 (Sanford-Burnham Center for Chemical Genomics, 2009).
The campaign covered roughly 290,000 compounds. About 370 (0.13%) were called active.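 Rule for the calls: active = spots per cell inhibited over 60%, with over 100 cells counted and total cytoplasm intensity under 500,000; inconclusive = wells with under 100 cells, flagged as likely toxic; inactive = the rest.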 Only a selection was taken, and actives are over-represented in it overall. Entries with a potency or affinity are not part of this list.

The compounds below were run against G-protein coupled receptor 55 (Homo sapiens) (UniProt Q9Y2T6) (assay: inhibition of LPI-stimulated GPR55 beta-arrestin translocation – imaging, U2OS, beta-arrestin-GFP, LPI agonist, primary screen (AID 2013;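 note: U2OS cells stably carrying GPR55 and arrestin-GFP stimulated by 5 µM LPI near EC80; imaged beta-arrestin-GFP aggregate spots per cell after agonist stimulation; plate controls were LPI-stimulated DMSO wells for no effect and DMSO wells without LPI for full effect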)). Conditions: LPI antagonism, at 10 µM, hits give high values.
G-protein coupled receptor 55 (Homo sapiens), sequence (Q9Y2T6 whole entry, looked up): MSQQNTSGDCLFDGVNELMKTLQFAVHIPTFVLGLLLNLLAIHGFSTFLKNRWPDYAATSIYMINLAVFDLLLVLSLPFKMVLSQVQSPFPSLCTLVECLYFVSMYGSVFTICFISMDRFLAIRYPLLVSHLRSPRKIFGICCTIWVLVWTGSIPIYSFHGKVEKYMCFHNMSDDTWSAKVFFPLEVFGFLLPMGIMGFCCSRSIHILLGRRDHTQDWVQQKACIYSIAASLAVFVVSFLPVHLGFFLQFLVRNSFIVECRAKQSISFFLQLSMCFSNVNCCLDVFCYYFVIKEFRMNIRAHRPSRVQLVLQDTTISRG

Row | SMILES | inhibition
1 | CC(Nc1c([N+](=O)[O-])c(=O)oc2ccccc12)c1ccccc1 (configuration not stated) | 10.5% (inactive)
2 | COc1ccc(NS(=O)(=O)c2ccc3nc(COc4ccc5ccccc5c4)[nH]c3c2)cc1 | 20.6% (inactive)
3 | O=C(N/N=C/c1ccc(Cl)c([N+](=O)[O-])c1)c1cc(-c2ccc3c4c(cccc24)CC3)n[nH]1 | 76.6% (active)
4 | N=c1c2c(-c3ccccc3)c(-c3ccccc3)n(Cc3ccco3)c2ncn1CCO | 58.3% (inactive)
5 | CN(C)CCCN(C(=O)CCc1ccccc1)c1nc2ccc(Cl)cc2s1 | 75.6% (active)
6 | Cc1ccc(OCC(O)Cn2c(=N)n(Cc3ccccc3)c3ccccc32)cc1 (configuration not stated) | 13.1% (inactive)
7 | COC(=O)c1c(C(C)=O)c(C)n(C)c1C | 9.9% (inactive)
8 | Cc1cc(C)nc(SC2CC(=O)N(c3ccc(Cl)cc3)C2=O)n1 (configuration not stated) | 20.8% (inactive)
9 | COc1ccc(S(=O)(=O)Nc2ccc(S(=O)(=O)Nc3ccc(F)cc3)cc2)cc1C | 17.8% (inactive)
10 | COc1ccc(NC(=O)/C(Cl)=C(/Cl)S(=O)(=O)Cc2ccc(C)cc2)cn1 | -0.1% (inactive)
11 | NC(=O)C1CCN(C(=O)C2CC(=O)N(c3ccc(F)cc3)C2)CC1 (configuration not stated) | -0.2% (inactive)
12 | COc1ccc(C(OC(=O)c2ccco2)C(=O)NCc2ccco2)cc1 (configuration not stated) | 14.6% (inactive)
13 | O=C(CC12CC3CC(CC(C3)C1)C2)NC(=S)NCc1ccccc1 | 53% (inactive)
14 | COc1ccc(C(=O)C2CCCN(C(=O)c3noc4c3CCCC4)C2)c(C)c1 (configuration not stated) | 15.3% (inactive)
15 | O=C(c1ccco1)N1N=C(c2cccs2)CC1c1ccccc1O (configuration not stated) | 39.4% (inactive)
16 | Cc1ccc(-c2nc(NCc3ccco3)c3ccccc3n2)cc1 | 7.7% (inactive)
17 | CN(C(=O)c1ccccc1OCc1ccc(Cl)cc1)c1ccccc1 | 4.2% (inactive)
18 | CC1(c2ccc([N+](=O)[O-])cc2)CC(C)(C)N(C(=O)c2ccccc2)c2ccccc21 (configuration not stated) | 11.2% (inactive)
19 | CCOC(=O)N1CCN(Cc2nc3c(c(=O)n(C)c(=O)n3C)n2CCC(C)C)CC1 | -1.3% (inactive)
20 | CCOC(=O)c1c(NC(=O)c2cccnc2)sc(C)c1C | -12.1% (inactive)
21 | Cc1ccc(NC(=S)N(CCCN2CCOCC2)Cc2cccs2)c(C)c1 | 25.2% (inactive)
22 | CCC1(C)CC(=O)N(c2ccc(F)c(Cl)c2)C(=O)C1 | 0.3% (inactive)
23 | Cc1nc(SCC(=O)c2cc3ccccc3oc2=O)c(C#N)c(-c2ccccc2)c1C(=O)Nc1ccccc1 | 3.8% (inactive)
24 | CCCCn1c(NC(=O)c2ccccc2)c(C#N)c2nc3ccccc3nc21 | -12.6% (inactive)
25 | Cc1[nH]n(C(N)=S)c(=O)c1N=Nc1ccccc1C(F)(F)F | 7.7% (inactive)

Row | SMILES | inhibition
26 | O=C(NC(=S)NCCC1=CCCCC1)c1ccccc1Br | 74.9% (active)
27 | COCCCNC(=O)c1ccccc1-c1cc(C)no1 | -3.6% (inactive)
28 | CC(C)(C)n1nnnc1C(c1cccs1)N(Cc1cccnc1)Cc1ccco1 (configuration not stated) | 57.6% (inactive)
29 | N#CC(C#N)=C1C=C2C=C(N3CCCCCC3)CCC2CC1 (configuration not stated) | 23.3% (inactive)
30 | Cc1ccc(-c2cc(C(=O)Nc3ccc(S(=O)(=O)Nc4cc(C)on4)cc3)c3ccccc3n2)c(C)c1 | 32.5% (inactive)
31 | COc1ccc(C)cc1NC(=O)c1ccc(OC(F)F)cc1 | 3.1% (inactive)
32 | CCn1cnc2sc(C(=O)Oc3cccc(C)c3)c(C)c2c1=O | -14% (inactive)
33 | O=C(Nc1ccccc1N1CCOCC1)c1cccc(NS(=O)(=O)c2ccc(F)c(F)c2)c1 | 2.6% (inactive)
34 | COc1ccc(-c2c(-c3ccc(O)cc3O)n[nH]c2C)cc1OC | 7% (inactive)
35 | O=C(NCCN1CCNC1=O)C1CCC(=O)N(Cc2cccc(C(F)(F)F)c2)C1 (configuration not stated) | -10.6% (inactive)
36 | CCn1c(SCc2nc3cc(OC)c(OC)cc3c(=O)[nH]2)nnc1-c1ccncc1 | -12.8% (inactive)
37 | CCOC(=O)N1CCN(C(=O)CS(=O)Cc2nc(-c3cccc(C)c3)oc2C)CC1 (configuration not stated) | -4.3% (inactive)
38 | Cc1[nH]c2ccccc2c1[C@H]1[C@@H](CC#N)C1(C)C | 30.6% (inactive)
39 | CCN(CC(O)Cn1c2ccccc2c2ccccc21)S(=O)(=O)c1ccc(C)cc1 (configuration not stated) | 22.4% (inactive)
40 | CCCCn1c(-c2nn(C)cc2Cl)n[nH]c1=S | 2.5% (inactive)
41 | Cc1ccc(OCC(=O)N/N=C/C=C/c2ccco2)cc1C | -3.3% (inactive)
42 | CCOC(=O)c1c(NC(=O)c2ccc(Cl)s2)sc(C)c1C | 1.6% (inactive)
43 | Cc1ccc(/C=c2\s/c(=C(/C#N)C(=O)N3CCCC3)n(Cc3ccco3)c2=O)s1 | 5.1% (inactive)
44 | CC(=O)Nc1ccc(S(=O)(=O)NCCC(=O)N2CCc3ccccc32)cc1 | 2.8% (inactive)
45 | COc1ccc(CNS(=O)(=O)c2ccc3c(c2)CCN3C(=O)C2CC2)cc1 | 5.8% (inactive)
46 | CCCNC(=O)c1ccc(C2SCC(=O)N2Cc2ccccc2)cc1 (configuration not stated) | 0% (inactive)
47 | CCc1ccc(C(=O)NC(=S)Nc2ccc(N3CCOCC3)cc2)cc1 | 4.3% (inactive)
48 | NC(=NC(=O)c1ccccc1)N1CCN(C(c2ccccc2)c2ccccc2)CC1 | 22.5% (inactive)
49 | Cc1cccc(C)c1NS(=O)(=O)c1cc2c3c(c1)CC(=O)N3CCC2 | 6.8% (inactive)
50 | CCOC(=O)c1c(N)sc(N)c1C(=O)OCC | 6.2% (inactive)

Row | SMILES | inhibition
51 | CNc1oc(C)nc1S(=O)(=O)c1ccccc1 | -6.5% (inactive)
52 | CC(=O)N/C(=N/c1nc(C)cc(C)n1)Nc1ccc(NC(C)=O)cc1 | -4.3% (inactive)
53 | O=C(OCn1ncc(Cl)c(Cl)c1=O)c1ccc(F)cc1 | 1.3% (inactive)
54 | Brc1ccc(-c2nnc(Cc3ccccc3)o2)cc1 | -5.2% (inactive)
55 | Cc1ccc(OCCCn2ccnc2)c([N+](=O)[O-])c1 | 11.8% (inactive)
56 | CCCc1ccc(Oc2c(-c3ccc(O)c(C)c3O)n[nH]c2C)cc1 | 1% (inactive)
57 | COc1ccc(/C=C/C(=O)NCc2ccccn2)cc1OC | -3% (inactive)
58 | CC(C)(C)OC(=O)[C@H](Cc1ccccc1)NC(=O)c1nc[nH]c1C(=O)N1CCN(C(=O)OC(C)(C)C)CC1 | 4.7% (inactive)
59 | CN(CC(=O)NCc1ccccc1F)S(=O)(=O)c1ccc(Cl)cc1 | 3.3% (inactive)
60 | CCOC(=O)c1c(N)sc(-c2ccccc2)c1C | -6.5% (inactive)
61 | CC(C)(C)c1ccc(CN2C3=NCCCN3c3ccccc32)cc1 | 29.1% (inactive)
62 | CCC(NS(=O)(=O)c1ccc2c(c1)NC(=O)C(C)C(=O)N2)c1cccs1 (configuration not stated) | 1% (inactive)
63 | O=C(Cn1c(=O)oc2ccccc21)N1CCCC1 | -1.8% (inactive)
64 | O=C(CC12CC3CC(CC(C3)C1)C2)Nc1ccc(C(=O)O)cc1 | -2.4% (inactive)
65 | CC1CC(Nc2ccccc2)c2ccccc2N1C(=O)c1ccco1 (configuration not stated) | 6.5% (inactive)
66 | CC(=O)C(Cl)C(=O)Nc1ccccc1 (configuration not stated) | -8.1% (inactive)
67 | CCOC(=O)CC1C(=O)NCCN1c1nc2ccc(C)cn2c(=O)c1/C=C1\SC(=S)N(C(C)CC)C1=O (configuration not stated) | 70.2% (active)
68 | C[C@H](NC(=O)c1[nH]cnc1C(=O)Nc1ccc(CNC(=O)OC(C)(C)C)cc1)C(=O)OCc1ccccc1 | 1.5% (inactive)
69 | CC(NC(=O)C12CC3CC(CC(C3)C1)C2)c1ccc2c(c1)OCCO2 (configuration not stated) | 3% (inactive)
70 | CN(C)c1ccc(C(=O)OCC(=O)Nc2ccc(N3CCOCC3)cc2)cc1 | 0.2% (inactive)
71 | Cc1ccc(NC2=NCC(Cc3ccc(Br)cc3)S2)cc1 (configuration not stated) | 49% (inactive)
72 | COc1ccc(CNC(=O)CCc2c(C)nc3cc(-c4ccccc4OC)nn3c2C)cc1 | 12.4% (inactive)
73 | COc1ccc(Cc2nnc(-c3ccccc3)o2)cc1 | -5.3% (inactive)
74 | c1cc2c3c(cccc3c1)C(N1CCCCC1)=N2 | 3.4% (inactive)
75 | Cc1cccc(NC(=S)N2CCC(NC(=O)c3ccco3)CC2)c1 | 7.3% (inactive)

Row | SMILES | inhibition
76 | COc1ccc2oc(=O)c(C(=O)N3CCN(c4ccc(F)cc4)CC3)cc2c1 | 4.2% (inactive)
77 | CCCCOc1ccccc1NC(=O)c1ccc(=O)[nH]c1 | 2.2% (inactive)
78 | COc1ccc(NC(=O)CCCn2c(=O)[nH]c3ccccc3c2=O)cc1 | 27.9% (inactive)
79 | CCCCn1c(N)c(-c2nc3ccccc3o2)c2c([N+](=O)[O-])nn(CC)c(=O)c21 | 4.8% (inactive)
80 | Cc1ccc(/C=C2\C(=O)NC(=O)N2C)o1 | 6.8% (inactive)
81 | Cc1nnsc1Sc1ccccc1C(=O)O | -7.1% (inactive)
82 | CCC(=O)N1CCc2cc(Br)cc(S(=O)(=O)NCCN3CCCCC3C)c21 (configuration not stated) | 77.2% (active)
83 | COc1ccc(-n2cc3c(-c4cccc(Br)c4)nnc(C)c3n2)cc1 | 45.1% (inactive)
84 | CC(O)CNc1cnccn1 (configuration not stated) | 14.2% (inactive)
85 | O=C(COC(=O)CCC(=O)c1cccs1)NC(=O)c1ccc(OC(F)F)cc1 | 6.3% (inactive)
86 | CCN1C(=O)N/C(=C/c2ccc(C)o2)C1=O | -0.6% (inactive)
87 | O=C1CC(N2CCN(c3ccccn3)CC2)C(=O)N1c1ccc(Cl)cc1 (configuration not stated) | -0.1% (inactive)
88 | CCN1CC2=C(OC(N)=C(C#N)C2c2cccs2)/C(=C\c2cccs2)C1 (configuration not stated) | 13.2% (inactive)
89 | COc1cc(NC(=O)C2CCN(S(=O)(=O)c3cccnc3)CC2)cc(OC)c1OC | 8.8% (inactive)
90 | CC12CCC(C/C1=N\N=C1\NC(=O)/C(=C\c3ccc(Cl)cc3)S1)C2(C)C (configuration not stated) | 41.5% (inactive)
91 | S=c1[nH]nc(-c2ccccc2)c2ccccc12 | -20.4% (inactive)
92 | Oc1ccccc1C1=NN(c2ccccc2)C(c2ccc(F)cc2)C1 (configuration not stated) | -10.6% (inactive)
93 | O=C(c1cc2cc(Br)ccc2o1)N1CCN(c2ccccc2)CC1 | 5.9% (inactive)
94 | CC(NC(=O)Cn1nnc(-c2ccncc2)n1)c1ccccc1 (configuration not stated) | -4.9% (inactive)
95 | O=C(NCc1ccco1)C1(c2ccc(Br)cc2)CCCC1 | 1.4% (inactive)
96 | Cc1cc(Nc2ccc(Cl)cc2)nc(NCc2ccccc2)n1 | 13.1% (inactive)
97 | Cc1ccc(NC(=O)Nc2cnccn2)c(C)c1 | 1.4% (inactive)
